GPR151 activ – activators of human GPR151, primary screen, cell-based, PathHunter beta-arrestin, luminescence | G-protein coupled receptor 151 (Homo sapiens), Q8TDV0 | PathHunter beta-arrestin GPR151 cells | activation, % at 11.2 µM | actives 1% (n = 650,000) | AID 1508602, 2020; in the data active = activation above about 4.9%;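 also: 0% = median of compound wells and 100% = cells with positive control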
MITF inh – MITF inhibitors, primary screen, biochemical, AlphaScreen, human. Microphthalmia-associated transcription factor (Homo sapiens), O75030. AlphaScreen MITF homodimerization, bead proximity signal. inhibition, % at 2.6 µM. actives 0.91% (n = 650,000). AID 1259374, 2018; in the data active = inhibition above about 50%;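 also: 0% = vehicle wells with protein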
Target sequence (O75030 whole entry, looked up): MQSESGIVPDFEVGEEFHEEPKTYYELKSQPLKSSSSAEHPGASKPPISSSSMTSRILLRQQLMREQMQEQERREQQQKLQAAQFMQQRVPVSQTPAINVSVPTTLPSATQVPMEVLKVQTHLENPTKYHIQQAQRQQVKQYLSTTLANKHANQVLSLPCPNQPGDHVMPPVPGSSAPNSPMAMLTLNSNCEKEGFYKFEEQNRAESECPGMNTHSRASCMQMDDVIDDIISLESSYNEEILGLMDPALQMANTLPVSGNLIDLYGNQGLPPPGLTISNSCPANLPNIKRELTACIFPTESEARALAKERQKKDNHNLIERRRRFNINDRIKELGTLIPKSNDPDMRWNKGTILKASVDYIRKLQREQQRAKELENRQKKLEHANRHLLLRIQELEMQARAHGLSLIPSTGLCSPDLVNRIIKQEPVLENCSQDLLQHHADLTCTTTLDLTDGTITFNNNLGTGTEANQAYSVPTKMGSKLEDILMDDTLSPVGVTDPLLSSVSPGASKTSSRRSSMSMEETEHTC
TEAD-YAP block – TEAD-YAP interaction inhibition, primary screen, TEAD-YAP interaction inhibitor project, luminescence, HEK-TIYL cells | inhibition, % at 9.12 µM | actives 1.4% (n = 640,000) | TEAD-Gal4/YAP UAS-luciferase luminescence; in the data active = inhibition above about 32%;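 also: 0% = median of test compound wells and 100% = reference inhibitor wells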
FBW7 act – FBW7 E3 ligase activators, primary screen, biochemical, AlphaScreen, human; normalized activity (activation), % at 26.1 µM; F-box/WD repeat-containing protein 7 (Homo sapiens), Q969H0; AlphaScreen FBW7–phospho-cyclin E peptide binding, activator screen; actives 0.13% (n = 650,000); AID 1259310, 2017; in the data active = normalized activity above about 1.9%;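 also: purified mutant Fbw7 with reduced substrate affinity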
The depositor's hits bear a star. Hits are enriched below; roughly 3.4% of the tested compounds scored in any of these assays.

What do the screens show for `Cn1c2c(c(=O)n(C)c1=O)C(C(F)(F)F)(C(F)(F)F)N=C(c1ccc(Cl)cc1)N2`?
GPR151 activ: 0.8; MITF inh: -7.3; TEAD-YAP block: 93.5*; FBW7 act: 0.3

Results for O=C1OCC2=C1C(c1ccccc1Br)c1cc3c(cc1N2)OCO3 (stereo unspecified) ?
GPR151 activ: 0.2; MITF inh: 6.6; TEAD-YAP block: 39.9*; FBW7 act: 0.0

What do the screens show for `CCOc1ccc(NC(=O)c2ncn[nH]2)cc1`?
GPR151 activ: -0.1; MITF inh: -0.3; TEAD-YAP block: 39.4*; FBW7 act: -0.1

How did CC(=O)c1c(C)[nH]c(C(=O)OCC(=O)Nc2ccc(F)c(Cl)c2)c1C do in these assays?
GPR151 activ: 3.0; MITF inh: -8.1; TEAD-YAP block: 34.7*; FBW7 act: 0.4

Results for COc1ccc(-c2cn3cc(-c4ccccc4)nc3n2C)cc1 ?
GPR151 activ: -1.4; MITF inh: -3.7; TEAD-YAP block: 97.0*; FBW7 act: -0.3

What do the screens show for `Oc1ccc(/C=N/Nc2nnc3c(n2)[nH]c2ccccc23)c(O)c1O`?
GPR151 activ: 0.1; MITF inh: 110.7*; TEAD-YAP block: -10.3; FBW7 act: -0.9

Results for Nc1oncc1-c1ccc(NC(=O)C2COc3ccc(F)cc3C2)cc1 (stereo unspecified) ?
GPR151 activ: -0.6; MITF inh: 21.3; TEAD-YAP block: 49.6*; FBW7 act: 0.0

Results for COC(=O)C(C(=O)Nc1ccccc1C)C1CCCC1 (stereo unspecified) ?
GPR151 activ: 0.1; MITF inh: 7.3; TEAD-YAP block: -6.3; FBW7 act: 0.2

What do the screens show for `O=C1N[C@@H](CO)C(=O)N2CCN(C(=O)OCc3ccccc3)C[C@H]12`?
GPR151 activ: 0.0; MITF inh: 0.2; TEAD-YAP block: 0.9; FBW7 act: 0.1

How did N#Cc1ccc(COC(=O)CCC(=O)c2cccs2)cc1 do in these assays?
GPR151 activ: -0.8; MITF inh: 6.8; TEAD-YAP block: 4.0; FBW7 act: 0.1

How did C=CCN(c1ccccc1)S(=O)(=O)c1ccc(F)c(C(=O)NCCc2ccccc2)c1 do in these assays?
GPR151 activ: -0.3; MITF inh: 2.4; TEAD-YAP block: 35.2*; FBW7 act: -0.1

What do the screens show for `O=C1C2CCCCC2C(=O)N1c1ccc2c(c1)CCC2` (stereo unspecified)?
GPR151 activ: -2.9; MITF inh: 18.6; TEAD-YAP block: -18.3; FBW7 act: -0.1

How did CC1(C)CC2CC(C)(CN2C(=O)COC(=O)c2ccc(Cl)cc2)C1 (stereo unspecified) do in these assays?
GPR151 activ: 1.5; MITF inh: -1.9; TEAD-YAP block: -6.4; FBW7 act: -0.1

Results for CCCn1ncc(C(=O)N2C[C@H](C(=O)O)[C@@H](c3ccccc3F)C2)c1C ?
GPR151 activ: 1.5; MITF inh: 2.0; TEAD-YAP block: 9.0; FBW7 act: 0.1

Results for CC(=O)Oc1ccc(-c2csc(Nc3ccccc3F)n2)cc1 ?
GPR151 activ: -2.4; MITF inh: 15.4; TEAD-YAP block: -20.8; FBW7 act: 0.1

How did COc1ccc(/C=C(/C#N)c2nc3c(s2)CC(C)CC3)cc1 (stereo unspecified) do in these assays?
GPR151 activ: 1.5; MITF inh: 6.5; TEAD-YAP block: -12.5; FBW7 act: 0.1

Results for Cn1c(Nc2nc(NCCc3ccc(O)cc3)c3ncn(C4CCCCC4)c3n2)nc2ccccc21 ?
GPR151 activ: -1.0; MITF inh: 2.6; TEAD-YAP block: 35.4*; FBW7 act: -0.2

How did CCOC(=O)c1ccc(N2C(=O)C(=O)/C(=C(/O)c3ccc(OC)cc3)C2c2ccc(C)cc2)cc1 (stereo unspecified) do in these assays?
GPR151 activ: -1.4; MITF inh: -3.6; TEAD-YAP block: 3.2; FBW7 act: 0.4

How did CCCCC(CC)C(=O)Nc1nnc(C(C)C)s1 (stereo unspecified) do in these assays?
GPR151 activ: 0.7; MITF inh: 9.7; TEAD-YAP block: 12.3; FBW7 act: 0.1

What do the screens show for `CCOc1ccccc1NC(=O)Cn1c(=O)n(Cc2ccc(F)cc2)c(=O)c2cccnc21`?
GPR151 activ: -1.2; MITF inh: 7.7; TEAD-YAP block: -0.3; FBW7 act: -0.2

Results for Cc1ncoc1C(=O)NC1CCCc2c1cnn2-c1ccc(F)cc1F (stereo unspecified) ?
GPR151 activ: -0.5; MITF inh: 5.8; TEAD-YAP block: 45.4*; FBW7 act: 0.0

What do the screens show for `CN1CCN(C(=O)c2nc(-c3ccc(Cl)cc3)n3c2CCCCC3)CC1`?
GPR151 activ: 2.5; MITF inh: 7.6; TEAD-YAP block: 1.9; FBW7 act: 0.1

What do the screens show for `CCOc1ccc(-n2cc(C(=O)NCc3ccc(F)cc3)c3cc(OC)c(OC)cc3c2=O)cc1`?
GPR151 activ: -1.1; MITF inh: -8.3; TEAD-YAP block: 0.2; FBW7 act: 0.1

Results for N=C1c2ccccc2CN1CC(=O)c1ccc(-c2ccccc2)cc1 ?
GPR151 activ: -2.9; MITF inh: -6.1; TEAD-YAP block: 79.6*; FBW7 act: -0.2

Results for Cc1cc(Cl)ccc1OCCCC(=O)Nc1nccs1 ?
GPR151 activ: -0.4; MITF inh: 10.1; TEAD-YAP block: -4.8; FBW7 act: 1.1

How did Fc1cc(-c2nc(Nc3ccc(-n4ccnc4)cc3)ncc2F)cc(N2CCOCC2)c1 do in these assays?
GPR151 activ: -0.7; MITF inh: -4.3; TEAD-YAP block: 57.4*; FBW7 act: -0.1

Results for O=C1/C(=C/C=C/c2ccco2)CCC/C1=C\C=C\c1ccco1 ?
GPR151 activ: 0.4; MITF inh: 64.4*; TEAD-YAP block: -1.9; FBW7 act: -0.2

Results for C/C(=N\NC(=O)c1ccccc1O)c1cccs1 ?
GPR151 activ: -1.1; MITF inh: 7.4; TEAD-YAP block: 37.5*; FBW7 act: 0.1

What do the screens show for `Cc1ccc(C2Nc3ccc(C(=O)c4ccccc4)cc3NC3=C2C(=O)CCC3)cc1` (stereo unspecified)?
GPR151 activ: -0.6; MITF inh: -1.8; TEAD-YAP block: 40.9*; FBW7 act: 0.1

Results for COc1cccc(CNCc2ccncc2)c1 ?
GPR151 activ: -0.8; MITF inh: 2.1; TEAD-YAP block: 5.7; FBW7 act: -0.2

What do the screens show for `Cc1cccc(NC(=O)CSc2nc(O)cc(=O)[nH]2)c1C`?
GPR151 activ: 0.8; MITF inh: 10.9; TEAD-YAP block: 8.5; FBW7 act: 0.0

How did CCN1C(=O)/C(=N\N2C(=O)CSC2=S)c2ccccc21 do in these assays?
GPR151 activ: -0.2; MITF inh: 16.1; TEAD-YAP block: 3.6; FBW7 act: -0.1

What do the screens show for `C=CCN1C(=O)CC(C(=O)OC)C12CCN(Cc1cccc3cccnc13)CC2` (stereo unspecified)?
GPR151 activ: -0.2; MITF inh: -10.8; TEAD-YAP block: -4.7; FBW7 act: -0.1

How did COC(=O)c1ccc(-c2cnc3ccc(NC4CCC(O)CC4)nn23)cc1 (stereo unspecified) do in these assays?
GPR151 activ: 0.7; MITF inh: -4.4; TEAD-YAP block: 41.3*; FBW7 act: -0.4

Results for O=C(CN1CCCc2ccccc21)N/N=C/c1ccccc1 ?
GPR151 activ: 0.8; MITF inh: -4.5; TEAD-YAP block: -3.1; FBW7 act: -0.1
